Molecules are shown by their SMILES. “And” between values parts separate entries of the source, which are not always exact repeats. Identical values can stand only once. Screen size: about 290,000 compounds; about 27,000 (9.3%) were called active. This is one part of a sample in which actives are shown more often than they occur. Unmarked numbers belong to inactive results. No stated cut-off is given here; in the data, active means inhibition mostly above about 28% (no sharp cut-off); inactive means mostly below about 43%.

We go through 58 compounds from PubChem BioAssay AID2315 (National Center for Advancing Translational Sciences (NCATS), 2010).

This experiment can be described thus: A qHTS for Small Molecule Inhibitors of Shiga Toxin. Further: 0% is about no effect. As to conditions: Vero cells, Shiga toxin protein synthesis inhibition reporter; at 38.7 µM, stronger effect = higher value. Background: Quantitative high-throughput screening tests each substance at several concentrations.
The inhibition is the drop in the measured response relative to a control, in per cent. Take `CNS(=O)(=O)c1cccc(C(=O)NC2CCCc3ccccc32)c1` (stereo not drawn): the inhibition is 2.04%. For `CCC(CC)C(=O)Nc1c2c(nn1-c1ccc(C)cc1)CS(=O)(=O)C2`, the inhibition was -8.79%. Regarding `O=C(CCc1nnc(CCCCc2ccccc2)o1)NC(c1cccnc1)C(F)(F)F` (stereo not drawn), the inhibition was -12.1%.

Take `COc1ccccc1/C=C/C(=O)NC1CC2CCC1C2` (stereo not drawn): the inhibition was 12.2%. Turning to `O=C(CCC(=O)Nc1ccccc1)N/N=C/c1ccccc1F`, the inhibition is 144% (active).

Turning to `NC(=O)c1ccc(NC(=O)COC(=O)c2c3c(nc4ccccc24)/C(=C\c2ccc4c(c2)OCO4)CCC3)cc1`, the inhibition is 59.8% (active).

`C=CCn1c(SCc2c(C)noc2C)nc2sc3c(c2c1=O)CCC(C)C3` (stereo not drawn): the inhibition was -12.7%. Take `Cc1cc(N)n2nc(-c3ccc(C(C)(C)C)cc3)cc2n1`: the inhibition was 88.7% (active). As for `Cc1[nH]c(C)c(S(=O)(=O)N2CCN(c3cccc(C(F)(F)F)c3)CC2)c1C(=O)N1CCCCC1`, the inhibition was -4.18%. As for `Cc1ccc(C(=O)Nc2cccc3ncccc23)cc1[N+](=O)[O-]`, the inhibition was 11.7%. As for `CN(Cc1ccccc1Cl)C(=O)C1CCC(=O)N(CCc2cccc(F)c2)C1` (stereo not drawn), the inhibition is 2.46%. The same measure for `COc1ccc(C2C3=C(OC(C)=O)c4ccccc4C3=Nc3c2c(=O)n(C)c(=O)n3C)cc1` (stereo not drawn): -4.21% and -6.55%; for `O=C(NCCOc1cccnc1)c1ccc(OC2CCN(Cc3ccccn3)CC2)cc1`: -23.8%.

`CCOC(=O)Cc1ncccc1C(=O)Nc1ccc(OC)cc1`: the inhibition was 6.55%. As to `Cc1ccccc1NC(=S)NC(=O)Cc1ccc(Cl)cc1`, the inhibition was -4.05%. In the case of `Cc1ccccc1CN1CCC(C(=O)Nc2ccc(Oc3cccnc3)cc2)CC1`, the inhibition was -3.91%. As to `CCOC(=O)c1cccc(NC(=O)C2CCN(c3ncnc4c3nc3n4CCCCC3)CC2)c1`, the inhibition is 10.8%. For the compound `CCOC(=O)C(=O)Nc1nc(-c2ccccc2)c(CC)s1`, the inhibition was -12%. The value for `COc1ccc(-c2nonc2NC(=O)c2oc3ccc(F)cc3c2C)cc1OC` was -3.6%; that for `O=C(c1cccc(C(=O)N2CCN(c3ccc(F)cc3)CC2)c1)N1CCN(c2ccc(F)cc2)CC1` was -8.51%. Regarding `CC(C)[C@H](NC(=O)N1c2ccccc2NC(=O)[C@@H]1C(C)C)C(=O)N[C@H](C(=O)O)c1ccccc1`, the inhibition was 3.44%.

In the case of `CCOc1ccc(N(CC(=O)Nc2cccc(OC)c2)S(C)(=O)=O)cc1`, the inhibition was 28.6%.

For the compound `CCN(CC(=O)N1CCCC1)S(=O)(=O)c1ccc(F)cc1`, the inhibition was -4.28%. On to `CCc1ccc(CN(C)C(=O)C2CCC(=O)N(Cc3cccc(OC)c3)C2)nc1` (stereo not drawn), for which the inhibition is 22.8%. As to `O=C(CN1CCC(NC(=O)Nc2ccccc2)CC1)Nc1cccc([N+](=O)[O-])c1`, the inhibition was -6.37%.

On to `CCN1CCC(=NNC(=O)c2ccc(C)c([N+](=O)[O-])c2)CC1`, for which the inhibition is 14.2%.

For the compound `CCN(CC)C(=O)COc1coc(CN2CCN(Cc3ccccc3)CC2)cc1=O`, the inhibition is -10.1%. In the case of `CSc1ccccc1N1CCN(CCCCCC(=O)NC2CCCc3ccccc32)CC1` (stereo not drawn), the inhibition is -5.33%. Turning to `COc1ccc(OC)c(CCNC(=O)c2nn(C)c3c2CS(=O)(=O)c2ccccc2-3)c1`, the inhibition is -4.81%.

Regarding `CC1=NN(C(N)=S)C(=O)C1N=Nc1cc(Cl)ccc1Cl` (stereo not drawn), the inhibition was -1.92%. `O=C(OCC(=O)c1c[nH]c2ccccc12)c1cccc(O)c1`: the inhibition was 69.8% (active). As for `O=C(CS(=O)(=O)Cc1ccccc1)NCC1CCCO1` (stereo not drawn), the inhibition was -4.38%. For the compound `CCCc1cc(C(=O)Nc2ccc(C(=O)OC)cc2)cs1`, the inhibition was 28.2%. Consider `CN(C)/C=C(\C=[N+](C)C)c1[nH]ncc1[N+](=O)[O-]`, for which the inhibition was -4.31%. Consider `CC(=O)Nc1ccc(S(=O)(=O)N2CCC(NC(=O)c3ccccc3)CC2)cc1`, for which the inhibition was 37.8%.

With `CCOC(=O)c1cc(C)nc(S(C)(=O)=O)c1C#N`, the inhibition was 47.2%. The same measure for `COCCNC(=O)COc1ccc(N(C)S(=O)(=O)c2ccc3ccccc3c2)cc1`: -8.35%; for `O=C(/C=C/c1ccc(Cl)cc1)Nc1ccc(S(=O)(=O)Nc2ncccn2)cc1`: 17%; for `Cc1nn(-c2ccccc2)c(NC(=O)c2cccs2)c(-c2ccc(Cl)cc2)c1=O`: 7.45%. In the case of `Cc1cc(N=Nc2ccc3ccccc3c2)ccc1O`, the inhibition was 107% (active). The value for `Cc1oc2nc(SCC(=O)Nc3ccc(S(N)(=O)=O)cc3)nc(NC(=O)c3ccccc3)c2c1C` was -13.4%. `Cc1cccc(C(=O)N2CCCC(Nc3ccc(C(C)C)cc3)C2)n1` (stereo not drawn): the inhibition is 19.6%. As for `CC(C)NC(=O)COCc1cc(-c2ccc3c(c2)OCO3)on1`, the inhibition is 45.3% (active). The same measure for `COc1ccc2oc(-c3cccc(NC(=O)CSc4ccc(Cl)cc4)c3)nc2c1`: 13.6%. Turning to `CCOC(=O)c1ccc2[nH]c3c(c2c1)CCCC3NC=O` (stereo not drawn), the inhibition was 90.9%. In the case of `COc1cc(CCC(=O)Nc2ccncc2Cl)cc(OC)c1OC`, the inhibition was -2.22%. Take `COc1ccc(Nc2cc(Sc3ccc(OC)cc3)ncn2)cc1`: the inhibition is 4.28%. On to `Cc1cccc(N=Nc2c(O)[nH]c3ccc(F)cc23)c1`, for which the inhibition was 143% (active). On to `COc1cc(OC)c(C(=O)Nc2ccc(N(C)C)cc2)cc1OC`, for which the inhibition was 77.9% (active).

As for `CC(=O)N1c2ccc(S(=O)(=O)N3CCC(C(=O)NC4CCCC(C)C4C)CC3)cc2CC1C` (stereo not drawn), the inhibition is -3.25%. For `CC(Nc1nc(C(F)(F)F)nc2ccccc12)c1cccs1` (stereo not drawn), the inhibition was 29.3%. On to `O=C(Nc1ccc(Cl)cc1)Nc1ccc(Oc2cccnc2)nc1`, for which the inhibition is 51.4% (active). As to `O=C(NCc1cccc(CNC(=O)Nc2cccc(O)c2)c1)Nc1cccc(O)c1`, the inhibition was 17.1%.

Consider `CCN(CC)CCCNC(=O)c1c(O)c2cc(F)cc3c2n(c1=O)C(C)CC3` (stereo not drawn), for which the inhibition was 2.56%. Consider `Cc1cccc(NC(=O)CCN2CC(C)CC(C)C2)c1` (stereo not drawn), for which the inhibition was -6.03%. With `O=C(NCCOCc1ccc(Cl)cc1)c1ncn[nH]1`, the inhibition was 10.4%. In the case of `Fc1ccccc1N=C1Nc2cccc3cccc1c23`, the inhibition was 59% (active). As to `COc1ccc(OC)c(NC(=O)Cc2cccs2)c1`, the inhibition is 9.31%.
